51 compounds from ChEMBL document CHEMBL3988442, “University of Dundee, Small-Polar-MMV Screening Library” (2021) can be followed below.

Assay [1] has as its target T1, Aspartate--tRNA(Asp/Asn) ligase (Mycobacterium tuberculosis (strain ATCC 25618 / H37Rv)) (UniProt P9WFW3). Further: in the data most compounds retested in dose-response had high values.
T1 sequence (whole entry): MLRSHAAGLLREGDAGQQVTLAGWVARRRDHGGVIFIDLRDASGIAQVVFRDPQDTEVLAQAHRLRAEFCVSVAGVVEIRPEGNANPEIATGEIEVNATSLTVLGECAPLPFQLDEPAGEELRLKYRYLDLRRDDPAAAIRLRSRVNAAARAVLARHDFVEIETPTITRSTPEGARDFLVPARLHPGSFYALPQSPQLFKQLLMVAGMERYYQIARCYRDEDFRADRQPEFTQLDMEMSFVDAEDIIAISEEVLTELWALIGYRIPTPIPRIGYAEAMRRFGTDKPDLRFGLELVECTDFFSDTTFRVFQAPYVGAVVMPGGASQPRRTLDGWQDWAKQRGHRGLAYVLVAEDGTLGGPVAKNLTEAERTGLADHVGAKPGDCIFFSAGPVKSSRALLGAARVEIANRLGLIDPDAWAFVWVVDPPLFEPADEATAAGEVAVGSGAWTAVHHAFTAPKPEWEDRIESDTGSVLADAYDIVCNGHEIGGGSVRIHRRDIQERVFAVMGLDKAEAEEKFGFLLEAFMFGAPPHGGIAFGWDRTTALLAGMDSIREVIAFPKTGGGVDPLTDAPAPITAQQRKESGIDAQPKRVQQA
As to the kind of experiment: Assay for Asp RNA synthetase-1 from Mycobacterium tuberculosis. Format: functional. Also on record: scale not given: direction of the effect not stated beside the values. To be noted: 30 µM.

The target of assay [2] is Shiga toxin 2 (Escherichia coli O157:H7) (UniProt P09385+P09386). In words: E. coli 0.157:H7 Shiga Toxin SOP - stx2 screening assay. Format: functional. Also on record: scale not given: direction of the effect not stated beside the values. To be noted: 30 µM.

For the compound `COc1ccc(Nc2nc3c(C)nn(C)c3c(=O)n2C)c(OC)c1`, the Percent Effect in assay [1] is 6.63%; in assay [2], -34.2%.

Take `COc1cc(S(=O)(=O)N2CCCc3ccccc32)cc(C(=O)O)c1OC`: the Percent Effect in assay [1] was 7.13%; in assay [2] it was -8.55%.

`CS(=O)(=O)N1CCOCC2(CN(Cc3ccsc3)CCO2)C1` (configuration not stated): the Percent Effect was -4.1% in assay [1] and 7.57% in assay [2].

In the case of `COCCN1CCN(CCCS(C)(=O)=O)CC1C` (configuration not stated), the Percent Effect in assay [1] was -5.8%; in assay [2], -23.7%.

`Cc1cc(C(=O)N2CCc3nnc(N)cc3C2)c(C)n1C1CC1`: the values for the Percent Effect in assay [1] and in assay [2] were 7.93% and -1.08%, respectively.

For `CCCc1c(C(=O)NC2CCCC2)nnn1-c1ccc(OC)cc1`, the results for the Percent Effect in assay [1] and in assay [2] were -1.57% and -4.2%, respectively.

`Cn1ccnc1CN(CCCO)C1CCCc2ccccc21` (configuration not stated): the Percent Effect in assay [1] stood at 3.32%; in assay [2], 8.83%.

For `FC(F)(F)Cn1ccnc1CN1CCCC1c1noc(C2CC2)n1` (configuration not stated), the Percent Effect is 11.5% in assay [1] and -34% in assay [2].

As for `COc1ccccc1CC(=O)N1CCC(NCc2cc[nH]c2)CC1`, the Percent Effect was -2.74% in assay [1] and -11.8% in assay [2].

On to `CNC(=O)C1CCN(C(=O)c2cccn2Cc2cccs2)CC1`, for which the Percent Effect worked out at 0.91% in assay [1] and 11.1% in assay [2].

With `CCC(C)CNc1ccc2oc(COC)nc2c1` (configuration not stated), the Percent Effect in assay [1] is 65.3%; in assay [2], -59.7%.

For the compound `CC(C)OCCCN1CCCC(c2nc3ccccc3n2C(C)C)C1` (configuration not stated), the values for the Percent Effect in assay [1] and in assay [2] were 6.04% and -18.5%, respectively.

Consider `Cc1cnn(CC2CCCCN2C(=O)c2ccc3[nH]nnc3c2)c1` (configuration not stated), for which the Percent Effect amounted to 0.548% in assay [1] and 30.9% in assay [2].

In the case of `Cc1cc(C)cc(C2(C(=O)NC(C)Cn3ccnc3)CC2)c1` (configuration not stated), the Percent Effect in assay [1] is -2.37%; in assay [2] it was -14.1%.

Consider `Cc1cnc(CN2CCCC(c3cc(C(F)(F)F)[nH]n3)C2)cn1` (configuration not stated), for which the Percent Effect in assay [1] was -6.86%; in assay [2], 7.14%.

As for `CCC(CC)c1cc(CNC(=O)N2CCOC(C)C2)on1` (configuration not stated), the Percent Effect in assay [1] was -0.437%; in assay [2], -11.9%.

Take `O=C(NCC1(N2CCOCC2)CCSC1)Nc1ccc(F)cc1` (configuration not stated): the values for the Percent Effect in assay [1] and in assay [2] were 2% and -8.73%, respectively.

On to `Cc1nc(C)n(CC2CN(Cc3cccc4c3OCCO4)CCO2)n1` (configuration not stated), for which the figures for the Percent Effect in assay [1] and in assay [2] were -4.36% and 23.8%, respectively.

Regarding `CC(C)n1c(=O)nc2n1C(=O)N(c1ccccc1)C2`, the Percent Effect in assay [1] stood at 2.04%; in assay [2], 0.0543%.

`CCn1cnnc1CNC(=O)NCC(c1cccs1)N1CCCC1` (configuration not stated): the Percent Effect in assay [1] is -1.91%; in assay [2], -4.89%.

For the compound `O=C(NCC1CC1)[C@@H]1CCO[C@@H]2CCN(Cc3ccco3)C[C@H]21`, the figures for the Percent Effect in assay [1] and in assay [2] were 7.48% and -6.74%, respectively.

Take `CCCNC(=O)CNC(=O)CCc1ccccc1Br`: the Percent Effect in assay [1] was -2.76%; in assay [2], -0.75%.

Consider `CN(C)c1ccc(C(=O)NCC2(c3ccccc3)CCOCC2)cc1`, for which the Percent Effect is 1.31% in assay [1] and -24.7% in assay [2].

Regarding `COc1ccc(CNC(=O)c2nn(C)c3c2CS(=O)(=O)CC3)cc1OC`, the Percent Effect in assay [1] is -8.6%; in assay [2], -18.6%.

Regarding `Oc1ccc(N2CCN(Cc3cc4c(cc3Br)OCCO4)CC2)cc1`, the Percent Effect was 4.07% in assay [1] and 6.03% in assay [2].

For `CN(C)CC1CSCCCN1C(=O)c1ccc(=O)[nH]c1` (configuration not stated), the values for the Percent Effect in assay [1] and in assay [2] were 0.539% and 3.65%, respectively.

In the case of `Cc1nc(C2CCCN2Cc2ncc(C(C)C)o2)no1` (configuration not stated), the Percent Effect is -2.92% in assay [1] and -16.6% in assay [2].

As for `CCn1ncnc1C(C)NC(=O)C1CCN(C(C)C)CC1` (configuration not stated), the Percent Effect in assay [1] is 3.06%; in assay [2] it was -16.7%.

Take `COCC1CC2(CCN(C(=O)c3cccc(C)c3)CC2)CO1` (configuration not stated): the results for the Percent Effect in assay [1] and in assay [2] were -0.131% and -2.68%, respectively.

For `Cc1nc(COC[C@@H]2CCC[C@@]23CNCCO3)cs1`, the values for the Percent Effect in assay [1] and in assay [2] were 19.4% and -7.74%, respectively.

Turning to `COCCC(=O)N1CCN(CCN(C)C)c2ncccc2C1`, the Percent Effect in assay [1] is 4.55%; in assay [2], -25.6%.

With `Nc1nc(CCC(=O)N2CCOC(CC3CCCCC3)C2)cs1` (configuration not stated), the Percent Effect in assay [1] is -4.71%; in assay [2] it was 19%.

As for `CCn1nc2c(cc1=O)CN(Cc1nc(-c3ccsc3)no1)CC2`, the Percent Effect in assay [1] was 5.03%; in assay [2], -16.2%.

For the compound `COc1ccc(-c2nc(CN3CC(n4cc(C)cn4)C3)no2)cc1`, the Percent Effect was 6.9% in assay [1] and -20.1% in assay [2].

In the case of `CN(Cc1ccco1)C(=O)C1CSCN1C(=O)c1cccnc1` (configuration not stated), the Percent Effect came out at 2.02% in assay [1] and 13.1% in assay [2].

`CCN1CCCn2c(nc(CNC(=O)c3ccsc3)cc2=O)C1`: the Percent Effect in assay [1] came out at 7.56%; in assay [2] it was 11.3%.

`CCN(Cc1ccco1)C(=O)c1cc(OC)c2c(c1)OCCO2`: the figures for the Percent Effect in assay [1] and in assay [2] were 3.71% and -2.41%, respectively.

Consider `CC(C)N1CCc2c(C#N)c(NCc3ccco3)n3cnnc3c2C1`, for which the Percent Effect in assay [1] was 3.86%; in assay [2], -4.38%.

For the compound `Cc1cccc(COC[C@H]2CC[C@H]3[C@H](CCN3C(=O)CC3CC3)O2)n1`, the results for the Percent Effect in assay [1] and in assay [2] were -1.43% and 1.2%, respectively.

Take `Cc1ccc(N2CCCC(NCc3nc(C)c(C)o3)C2)nn1` (configuration not stated): the Percent Effect is -0.975% in assay [1] and -14.9% in assay [2].

In the case of `CC(NC(=O)Cn1cccn1)c1ccc2c(c1)OCCCO2` (configuration not stated), the Percent Effect in assay [1] is -2.88%; in assay [2], -69%.

`COCCN1C[C@@H](C)[C@@]2(COCCN(C(=O)c3cnc(C)cn3)C2)C1`: the figures for the Percent Effect in assay [1] and in assay [2] were -1.78% and -19.1%, respectively.

On to `CCOC(=O)[C@]12CCCN(Cc3ccco3)C[C@H]1CN(CCN(C)C)C2`, for which the Percent Effect in assay [1] is 4.07%; in assay [2] it was -6.83%.

On to `CCOCC(=O)N1C[C@@H](O)[C@H](N(C)Cc2ccc(OC)cc2)C1`, for which the Percent Effect in assay [1] was -0.849%; in assay [2], 14.7%.

As for `O=C(NC1CC1)[C@@H]1CCO[C@@H]2CCN(C3CCOCC3)C[C@@H]21`, the figures for the Percent Effect in assay [1] and in assay [2] were -3.45% and -22%, respectively.

In the case of `O=C(NC[C@]12COC[C@H]1CN(C1CCOCC1)C2)c1ccco1`, the Percent Effect is 1.57% in assay [1] and -3.12% in assay [2].

In the case of `COC1CC2(CCN(Cc3ccc4c(c3)OCO4)CC2)C1`, the Percent Effect in assay [1] is -2.25%; in assay [2] it was -2.07%.

Regarding `O=C(c1ccco1)N1CCC2(CCC(=O)N2Cc2cccc(F)c2)CC1`, the Percent Effect is 1.32% in assay [1] and -6.58% in assay [2].

As for `CCN(CC1CCCO1)C(=O)Nc1ccc(F)cc1OC` (configuration not stated), the Percent Effect was -2.28% in assay [1] and -7.53% in assay [2].

With `CC(C)Cc1noc(CN2CCN(CCO)CC2)n1`, the Percent Effect in assay [1] is -3.95%; in assay [2], 25.7%.

Consider `Cc1ccc2c(n1)N(CCN(C)C)CCN(C(=O)c1ccc[nH]1)C2`, for which the figures for the Percent Effect in assay [1] and in assay [2] were 8.78% and -14.6%, respectively.
